Shown are actives, neighbours in structure and some others; about 1.7% of the full set was active somewhere.
rTrxR1 inhibitor – blocks rat thioredoxin reductase 1 | O89049 | 390,000 tested, 1% active | recombinant rTrxR1, NADPH fluorescence consumption, selenite substrate | AID 588453 | Potency, µM (series often up to 114 µM), inactives show at the highest dose activity change, negative = inhibition, actives largely listed as inhibitors; also: % is scaled to controls: 0 for no effect and ±100 for the full control effect; nearly all actives have a fitted effect of over 65% in size
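Rat TrxR1 (90 nM in the dispensed reagent) was pre-reduced with 400 uM NADPH for 5 min at room temperature, then incubated with compound for 15 min. After 400 uM selenite was added, NADPH fluorescence (Ex 340/Em 450 nm) was followed for 8 min.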
Anesthetic bind – binds horse apoferritin like a general anesthetic; P02791; apoferritin/1-aminoanthracene competitive binding, fluorescence; AID 485281; 350,000 tested, 0.074% active; Potency, µM (highest dose often 77.5 µM), without a hit: at the top dose activity change, negative = displacement, actives largely listed as inhibitors; also: % is scaled to controls: 0 for no effect and ±100 for the full control effect; nearly all actives have a fitted effect of over 20% in size
Target sequence (P02791 2-175 limits assumed): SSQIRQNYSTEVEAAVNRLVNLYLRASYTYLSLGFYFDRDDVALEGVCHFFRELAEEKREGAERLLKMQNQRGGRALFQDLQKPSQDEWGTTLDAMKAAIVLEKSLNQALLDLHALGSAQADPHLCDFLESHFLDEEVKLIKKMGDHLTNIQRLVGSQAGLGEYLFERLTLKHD
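10 uM apoferritin + 50% sat. 1-AMA, PBS; cpd 10 min RT; Ex380/Em535 endpoint; normalized to free probe vs complex; 4-param Hill fit; propofol titration as pos. ctrl.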
TrxR1 substrate – substrates of rat thioredoxin reductase 1 | O89049 | purified TrxR1 substrate turnover, NADPH consumption readout | Potency, µM (series often up to 114 µM), without a hit: top-dose activity change, negative = substrate turnover | 390,000 tested, 0.01% active | AID 588456; also: % is scaled to controls: 0 for no effect and ±100 for the full control effect; nearly all actives have a fitted effect of over 50% in size
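Rat TrxR1, dispensed at 90 nM, was prereduced with 400 uM NADPH (final) for 5 min at ~22 deg C, then incubated with compound 15 min before 400 uM selenite. A first-read NADPH fluorescence drop versus no-compound background flagged substrates.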
GRP78 ERSR act – induces the endoplasmic reticulum stress response in human glioma cells | U87-MG GRP78 promoter luciferase reporter, 16 h | 420,000 tested, 0.02% active | Potency, µM, without a hit: at the highest dose activation, usual class: activators; also: series mostly up to about 76 µM; % of control where 0% means no effect; nearly all actives have a fitted effect of over 35% in size
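ERSR induction read as luciferase luminescence (Bright-Glo, 10 min at room temperature) in stably transfected human U87-MG glioma cells exposed to compounds for 16 h, using GRP78 as sensor.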
mIDH1 inhibitor – human IDH1 R132H inhibition; O75874; IDH1-R132H enzyme, NADPH consumption, diaphorase/resazurin fluorescence; Potency, µM (top dose mostly 76.6 µM), without a hit: top-dose activity change, negative = inhibition, hits mostly inhibitors; 390,000 tested, 0.093% active; AID 602179; also: % is scaled to controls: 0 for no effect and ±100 for the full control effect; nearly all actives have a fitted effect of over 65% in size
Target sequence (O75874 whole entry R132H, stated change not applied): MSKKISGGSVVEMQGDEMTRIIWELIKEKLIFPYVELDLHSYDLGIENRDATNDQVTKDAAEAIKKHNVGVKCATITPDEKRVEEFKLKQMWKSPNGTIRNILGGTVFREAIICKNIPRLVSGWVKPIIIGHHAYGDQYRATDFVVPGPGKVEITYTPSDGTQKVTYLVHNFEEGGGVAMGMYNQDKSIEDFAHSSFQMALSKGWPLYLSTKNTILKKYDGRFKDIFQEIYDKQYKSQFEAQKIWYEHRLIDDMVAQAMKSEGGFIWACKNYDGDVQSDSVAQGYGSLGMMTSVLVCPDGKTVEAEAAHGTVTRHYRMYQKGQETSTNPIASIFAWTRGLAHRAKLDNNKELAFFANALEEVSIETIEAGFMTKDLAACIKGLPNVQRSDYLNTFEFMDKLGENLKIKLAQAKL
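IDH1-R132H (0.5 ug/mL dispensed) in pH 7.5 Tris buffer was preincubated 30 min with compound, then given a substrate mix of 0.016 mM NADPH and 2 mM alpha-KG for 80 min at room temperature; remaining NADPH was read by diaphorase/resazurin fluorescence.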
12-LOX inh – inhibitors of human 12S-lipoxygenase ALOX12; 580,000 tested, 1.1% active; Potency, µM (doses to about 108 µM), without a hit: at the highest dose activity change, negative = inhibition, actives largely listed as inhibitors; purified 12hLO, xylenol orange hydroperoxide absorbance; also: % is scaled to controls: 0 for no effect and ±100 for the full control effect
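Purified human 12hLO (150 nM final) in 25 mM Hepes, 0.01% Triton X-100, pH 7.0 was preincubated 15 min at room temperature with compound. Then 40 uM arachidonic acid was added, 30 min. Hydroperoxide was read by Fe-XO absorbance ratio 573/405 nm.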
* marks the source's active call; other numbers are inactive results; ? = inconclusive; nt = no result shown; ! = not active in a repeat; [ ] = remark or other dose. Calls follow the shape of the dose curve; as a rule, active = well fitted curve in the direction sought with a large enough effect; inconclusive = small, poorly fitted or top-dose-only effect, or another doubt; inactive = no such curve, though single readings can be large; an effect the other way counts as inactive or inconclusive. Potency is read from the fitted curve at half-maximal effect.

SMILES	rTrxR1 inhibitor	Anesthetic bind	TrxR1 substrate	GRP78 ERSR act	mIDH1 inhibitor	12-LOX inh
O=C(NC1CCCCC1)C1COc2ccccc2O1 (centres undefined)	50.1µM*	nt	-2.6%	3.1%	3.7%	-21.7%
CN1N=C(C(=O)N2CCCC(CCc3ccc(F)c(F)c3)C2)CCC1=O (centres undefined)	nt	nt	nt	nt	nt	21.8%
CN1CCN(c2ccc(NC(=O)c3ccc(-c4ccc(Br)cc4)o3)cc2)CC1	-8.5%[57.1 µM]	?	-8.5%[57.1 µM]	-2.2%	-5.4%	50.1µM*
COC(=O)C1=C(C)N=C2SC=C(CC(=O)NCc3ccco3)N2C1c1ccccc1OC (centres undefined)	nt	nt	nt	nt	nt	89.8%
O=C(COC(=O)c1ccc(O)cc1O)Nc1ccc(Cl)cn1	-2.1%	-20.5%	1.5%	2.3%	4.0%	?
CC(C)NC(=S)NC(=O)c1ccc(-c2ccccc2)cc1	?	-23.4%	-7.5%	4.2%	0.7%	15.8µM*
O=[N+]([O-])C(/C=C(/Cl)[N+](=O)[O-])=C(N1CCCCC1)N1CCCCC1	7.94µM*	-2.6%	-9.6%[57.1 µM]	2.1%	-4.5%	?
Cc1ccc(-n2c3c(cc(-c4nc(-c5ccc(Cl)cc5)cs4)c2=O)C(=O)CC(C)(C)C3)cc1	16.9%	-1.9%	6.9%	-1.9%	-16.8%	-7.2%
NC(=O)c1ccc(-n2nnnc2SCC(=O)c2ccc(O)c(O)c2)cc1	-22.8%[57.1 µM]	-18.5%	-11.3%[57.1 µM]	-2.0%	-8.4%	?
O=C(Nc1ccccc1)c1c2c(nc3ccccc13)CCC2	nt	nt	nt	nt	nt	35.5µM*
CC(=O)N1CCCc2cc(S(=O)(=O)N(C)CC(=O)Nc3cccc(C)c3C)ccc21	29.7%[57.1 µM]	5.1%	6.0%[57.1 µM]	0.1%	11.3%	-24.9%
Cc1c(NC(=O)c2cc3cc(Br)ccc3[nH]2)c(=O)n(-c2ccccc2)n1C	nt	nt	nt	nt	nt	50.1µM*
CCCNC(=O)C/C(C)=N/NC(=O)C(=O)Nc1ccccn1	63.1µM*	-10.7%	1.6%	3.6%	0.0%	42.1%
CSc1cccc(NC(=O)/C=C/c2ccco2)c1	14.1µM*	-11.5%	-9.3%[57.1 µM]	13.0%	4.6%	?
COc1cc(N=Nc2ccc(Br)cc2)cc(C=O)c1O	nt	nt	nt	-3.1%	-0.5%	3.16µM*
COC(=O)c1cc(COC(=O)c2cccnc2SC)oc1C	-0.5%	?	2.3%	-6.0%	3.2%	39.8µM*
CCC[C@H]1[C@@H](NS(=O)(=O)c2cc(Cl)cc(Cl)c2)CC[C@@]23CCCN2C(=O)CCC[C@@H]13	nt	nt	nt	nt	nt	-9.4%
O=C(NCCc1ccc(F)cc1)C1CN(c2ccc(F)cc2)C(=O)N1 (centres undefined)	nt	nt	nt	nt	nt	38.5%
Cc1ccc2c(c1)c1c(n2CC(O)CNC(CO)(CO)CO)CCCC1 (centres undefined)	8.0%	1.8%	7.6%	-3.2%	3.1%	2.3%
Cc1ccc2nc3c(cc2c1)CN(Cc1ccco1)C(=NCC1CCCO1)S3 (centres undefined)	-35.3%	-14.4%	-5.7%	-3.2%	0.7%	0.0%
O=C1CCC(CCC(=O)N2CCN(c3ccccc3)C(=O)C2)(Cc2ccc(F)cc2)N1 (centres undefined)	nt	nt	nt	nt	nt	-1.9%
Cc1ccc(Nc2nc(C)c(NC(=O)c3ccc(C)cc3)c(Nc3ccc(C)cc3)n2)cc1	12.7%	-14.4%	-0.6%	-4.7%	13.9%	?
NNc1c(F)c(F)c(Br)c(F)c1F	nt	nt	nt	nt	nt	12.6µM*
CC(C)N1CCC(N2C[C@@H](CO)[C@H](c3nc(C4CC4)no3)C2)CC1	nt	nt	nt	nt	nt	124.3%
O=c1c2cc(N3CCOCC3)ccc2[nH]c(=S)n1Cc1ccco1	10µM*	-2.0%	4.3%[57.1 µM]	1.5%	-3.0%	-27.4%
CC(C)NC(=O)C1CCc2nnc(-c3ccc(Cl)cc3Cl)n21 (centres undefined)	nt	nt	nt	nt	nt	1.2%[6.33 µM]
CCNCc1ccc(-c2ccccc2)o1	nt	nt	nt	nt	nt	15.8µM*!
O=C(c1cc(COc2ccc(F)cc2F)on1)N1CCN(C(=O)c2ccco2)CC1	50.1µM*	-12.6%	1.5%	-3.0%	-1.5%	-20.3%
CC1CCCN(C(=O)COc2ccc(Nc3ccccc3)cc2)C1 (centres undefined)	16.6%[57.1 µM]	17.8µM*	-17.6%[57.1 µM]	-3.9%	5.6%	-9.2%

High-throughput results from PubChem BioAssay.
